This is a sample that favours compounds with a hit; in the whole collection about 4.8% have one here.
hgDAF12 agonist = H. glycines DAF-12 receptor agonists, primary screen, cell-based, luminescence, HEK293, GAL4 fusion, UAS-luciferase. AID 687014, 2013. 1.8% of 370,000 active. Nuclear hormone receptor DAF-12 (Heterodera glycines), GAL4 fusion. activation, % at 6.8 µM. HEK293 GAL4-hgDAF12 UAS-luciferase reporter, agonist luminescence; normalized to butyrate control;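 active = activation above a cutoff set at the mean of all screened compounds plus 3 SD, cut at about 10% in these data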;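 also: 0% = DMSO wells and 100% = sodium butyrate wells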
hcDAF12 agonist = H. contortus DAF-12 nuclear receptor activators, primary screen, cell-based, luminescence, HEK293, lit1-tk-luc reporter | HEK293 hcDAF-12 lit1-tk-luc reporter; 0% DMSO, 100% Δ7-dafachronic acid | activation, % at 6.8 µM | 1.4% of 370,000 active;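 active = activation above the mean of all tested compounds plus 3 SD, cut at about 5.5% in these data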;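 also: 100% = response to 3 µM Δ7-dafachronic acid high control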
SMARCA2 act = SMARCA2 (BRM) function activators, primary screen, cell-based, luminescence, high throughput; MG213 cells, MMTV-luciferase reporter, dexamethasone, overnight; activation, % at 9.1 µM; 1% of 370,000 active; in the data active = activation above about 7.8%;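 also: 0% = vehicle wells and 100% = reference activator wells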
ssDAF-12 act = S. stercoralis DAF-12 nuclear receptor activators, primary screen, cell-based, luminescence, HEK293, GRIP1 co-expression, lit1-tk-luc; Nuclear hormone receptor DAF-12 (Strongyloides stercoralis); HEK293 ssDAF-12/GRIP1 lit1-tk-luc reporter; % of 3 µM dafachronic acid response; activation, % at 6.8 µM; 1% of 370,000 active; AID 652126, 2013;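 active = activation above the mean over all tested compounds plus 3 SD, cut at about 0.9% in these data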;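 also: 0% = DMSO-only wells and 100% = 3 µM delta7-dafachronic acid wells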
DAX1 inh-1 = DAX1 (NR0B1) inhibitors, primary screen, cell-based, HEK293, Gal4-DAX1, luciferase luminescence | HEK293 Gal4-DAX1 luciferase reporter | 0.99% of 340,000 active | inhibition, % at 6.75 µM | Nuclear receptor subfamily 0 group B member 1 (Homo sapiens), P51843;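 active = inhibition above the mean over all tested compounds plus 3 SD, cut at about 4.2% in these data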;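 also: 0% = DAX1-transfected cells with DMSO and 100% = empty-vector control cells with DMSO; inhibition shows as a rise in luminescence from relieved DAX1 repression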
DAX1 inh-2 = DAX1 (NR0B1) inhibitors on StAR promoter, primary screen, cell-based, luminescence, SF-1 (NR5A1), full-length DAX-1; 1.1% of 370,000 active; inhibition, % at 6.8 µM; HEK293T StAR-luciferase reporter, SF-1/DAX-1 repression relief;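 active = inhibition above the mean over all tested compounds plus 3 SD, cut at about 3.6% in these data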;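 also: 0% = DAX-1 cells with DMSO and 100% = cells lacking DAX-1 with DMSO; higher inhibition means more luminescence from relief of DAX-1 repression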
LXR ag = LXR agonists, Gal4 luciferase reporter, confirmation, counter-screen for hcDAF-12 agonist project, cell-based, luminescence, HEK293, H. contortus campaign | AID 743027, 2013 | shares compounds with hcDAF12 agonist | 3,400 tested, under 10 active | activation, % at 6.8 µM | HEK293 Gal4-LXR tk-luc reporter, 24 h; normalized: DMSO 0%, positive control 100%;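 active = mean percent activation of the reporter above a cutoff set as the average over tested compounds plus their standard deviation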
Target sequence (P55055 whole entry, looked up, the tested form may be a part): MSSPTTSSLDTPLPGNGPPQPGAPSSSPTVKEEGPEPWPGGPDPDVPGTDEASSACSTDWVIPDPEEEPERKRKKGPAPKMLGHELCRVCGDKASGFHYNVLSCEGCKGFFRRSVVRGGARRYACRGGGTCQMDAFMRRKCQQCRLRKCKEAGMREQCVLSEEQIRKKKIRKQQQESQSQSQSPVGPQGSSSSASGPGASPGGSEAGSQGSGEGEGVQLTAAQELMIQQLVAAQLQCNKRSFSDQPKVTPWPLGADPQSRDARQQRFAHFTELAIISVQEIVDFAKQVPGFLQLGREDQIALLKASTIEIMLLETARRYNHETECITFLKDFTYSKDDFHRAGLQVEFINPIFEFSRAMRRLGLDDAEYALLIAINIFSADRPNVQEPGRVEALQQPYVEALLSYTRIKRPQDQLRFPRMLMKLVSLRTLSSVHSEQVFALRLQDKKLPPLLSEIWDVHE
hcDAF12 conf = H. contortus DAF-12 receptor agonists, confirmation, cell-based, luminescence, HEK293, lit1-tk-luc, triplicate. activation, % at 6.8 µM. HEK293 hcDAF-12 lit1-tk-luc reporter; % of Δ7-dafachronic acid response. shares compounds with hcDAF12 agonist. 61% of 3,400 active. AID 743032, 2013;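 active = mean activation across triplicate tests above the threshold derived from the earlier primary screen, cut at about 5.5% in these data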;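 also: 0% = DMSO only wells and 100% = 3 µM Δ7-dafachronic acid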
Numbers without * were called inactive; x = no result given.

SMILES	hgDAF12 agonist	hcDAF12 agonist	SMARCA2 act	ssDAF-12 act	DAX1 inh-1	DAX1 inh-2	LXR ag	hcDAF12 conf
Cc1ccccc1Cn1cc(CN2[C@@H](CC(C)C)COc3cc(Br)ccc3S2(=O)=O)nn1	-1	-2	-1	-1	x	-1	x	x
COc1cc(CNc2ccc(N3CCCC3)cc2)ccc1OCc1ccccc1	6	7.7*	-2	1	0	-1	0	5.9*
CCCCOC(=O)Nc1ccc(N(C)C)cc1	11*	7.2*	4	1	2	4.4*	1	5.8*
O=c1c2cc(Cl)ccc2[nH]c(=S)n1Cc1cccs1	0	6.7*	0	0	2	1	0	4
O=C(NC1CCCCN(Cc2ccc(OC(F)(F)F)cc2)C1=O)c1cccc(C(F)(F)F)c1 (stereo unspecified)	3	-1	-2	-1	x	-1	x	x
COc1ccc2nc(-c3ccc(F)cc3)sc2c1	11*	9.3*	4	1.0*	-2	3	1	6.7*
O=S(=O)(N[C@@H]1CCCC[C@H]1N1CCOCC1)c1ccc(Cl)cc1	2	0	x	-1	x	x	x	x
O=c1c2ccccc2cnn1-c1ccc(Br)cc1	16*	11*	5	2.1*	2	3.9*	1	12*
Cn1c(=O)c(=O)n(C)c2cc(S(=O)(=O)N3CCN(c4ccccc4Cl)CC3)ccc21	7	0	2	0	x	0	x	x
Cc1oc(-c2ccccc2Cl)nc1CS(=O)CC(=O)NCc1ccco1 (stereo unspecified)	1	0	0	-1	1	0	x	x
O=C(Nc1ccccc1)OCCCCOC(=O)Nc1ccccc1	5	-1	-2	-1	-1	-1	x	x
Cc1ccc(C)c(N=Nc2nc3ccccc3n2C)c1	8	12*	-1	1.2*	2	0	1	13*
Cc1ccc(C(=O)N(C)[C@H]2C[C@H]3c4[nH]c5c(-c6cccc(C)c6)cccc5c4CCN3C[C@H]2[C@H](C)O)cc1	2	-4	-3	-2	x	0	x	x
Cc1ccccc1N1CCN(Cc2c[nH]c3ccccc23)CC1	1	6.6*	-3	0	0	0	0	4
COc1ccc(OC)c(S(=O)(=O)N2CCC(C(=O)N3CCN(c4ccc(F)cc4)CC3)CC2)c1	-3	-3	-3	-2	-1	-3	x	x
COc1ccc(/C=N/N2C(C)CCCC2C)cc1O (stereo unspecified)	2	8.1*	3	0.9*	0	1	0	7.4*
Cn1c(=N)n(CC(=O)O)c2ccccc21	1	3	1	-1	1	0	x	x
COC(=O)[C@]12C[C@H](CC(=O)NCc3cccs3)C(=O)N(CCc3ccc(OC)c(OC)c3)C1=C[C@H](COCc1ccccc1)O[C@@H]2C	-3	-3	4	-2	x	0	x	x
Cc1ccc(-n2nnc(-c3cc4ccccc4n3C)n2)cc1	3	9.7*	6	1.0*	2	1	1	13*
COc1cc([N+](=O)[O-])ccc1N/C=C/C(=O)c1cccs1	17*	17*	4	2.3*	-2	3	1	16*
CCS/C(N)=N/N=C/c1cc(C)ccc1O	7	7.9*	8	1	0	3	2	6.2*

Compound activity: PubChem, The Scripps Research Institute Molecular Screening Center
